Assay results reported in PubChem BioAssay (NCATS).
Results filed as inconclusive are left out. The source made the active and inactive calls. Unless noted, calls follow the shape of the dose curve; as a rule, active = well fitted curve in the direction sought with a large enough effect; inconclusive = small, poorly fitted or top-dose-only effect, or another doubt; inactive = no such curve, though single readings can be large; an effect the other way counts as inactive or inconclusive.

How the values were obtained:
[1] = Stat Signaling Pathway (AID 446; active = well fitted curve in either direction with a large enough effect, not every such curve was filed as active;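 also: ME-180 cervical cancer cells given 40 pM IL-6 alongside compound; SIE-controlled beta-lactamase reporter measured as 460/530 nm FRET emission ratio; % is scaled to controls: 0 for no effect and ±100 for the full control effect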); settings: ME-180 SIE beta-lactamase reporter, IL-6 stimulated, 5 h
Summary of the method: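 ME-180 cells carrying a SIE-driven beta-lactamase reporter are stimulated with 40 pM IL-6 for 5 h at 37C in the presence of compound. The 460/530 nm FRET substrate ratio is read after 2.5 h at RT. Data are normalised to 300 pM IL-6 and to 125 nM JAK inhibitor controls.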

[2] = molecular target: Glucocorticoid receptor (Homo sapiens) (UniProt P04150); test: GR-GFP Redistribution (AID 450;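 active = compounds whose dose series gives a full or clear partial fitted curve of increased nuclear translocation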; also: potency is read from the fitted curve at half-maximal effect); settings: U2OS GR-GFP nuclear translocation, laser cytometry, 2 h
Chain of Glucocorticoid receptor (Homo sapiens) (P04150 whole entry, looked up, the tested form may be a part): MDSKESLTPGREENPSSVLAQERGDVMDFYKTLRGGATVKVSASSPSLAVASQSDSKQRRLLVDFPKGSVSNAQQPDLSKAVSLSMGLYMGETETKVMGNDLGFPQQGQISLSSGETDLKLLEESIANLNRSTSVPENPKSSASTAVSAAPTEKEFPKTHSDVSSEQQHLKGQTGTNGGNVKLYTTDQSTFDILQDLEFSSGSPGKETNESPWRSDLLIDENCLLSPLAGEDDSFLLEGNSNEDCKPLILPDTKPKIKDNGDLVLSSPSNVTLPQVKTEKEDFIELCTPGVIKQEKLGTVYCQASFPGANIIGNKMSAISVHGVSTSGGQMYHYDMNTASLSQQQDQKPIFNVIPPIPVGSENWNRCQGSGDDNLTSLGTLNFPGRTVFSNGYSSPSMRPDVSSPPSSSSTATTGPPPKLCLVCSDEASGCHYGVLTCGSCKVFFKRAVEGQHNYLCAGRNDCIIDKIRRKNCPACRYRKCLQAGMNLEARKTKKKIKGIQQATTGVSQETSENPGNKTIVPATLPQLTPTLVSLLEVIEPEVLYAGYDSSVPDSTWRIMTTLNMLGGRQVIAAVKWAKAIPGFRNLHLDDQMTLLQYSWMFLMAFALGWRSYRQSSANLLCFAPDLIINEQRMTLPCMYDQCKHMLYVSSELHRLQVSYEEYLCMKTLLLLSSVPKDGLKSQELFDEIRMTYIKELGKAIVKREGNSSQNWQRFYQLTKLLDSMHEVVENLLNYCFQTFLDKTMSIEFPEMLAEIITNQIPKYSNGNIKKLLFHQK

[3] = molecular target: Glucocorticoid receptor (Homo sapiens) (UniProt P04150); test: GR-EFC Redistribution (AID 451; calls by dose curve; also: potency is read from the fitted curve at half-maximal effect); settings: CHO-K1 GR-EFC translocation, beta-gal luminescence, 2 h
Summary of the method: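 Translocation of GR-ED fusion to nuclear EA restores b-gal, read by luminescence after 1 h room-temperature detection. Engineered CHO-K1 biosensor cells, 1,000/well, exposed 2 h at 37 C to titrations up to 46 uM final.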

[4] = molecular target: Mitogen-activated protein kinase 10 (Mus musculus) (UniProt Q61831); test: JNK3 AlphaScreen Assay (AID 530; active = well fitted curve in either direction with a large enough effect, not every such curve was filed as active;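 also: kinase came from lysate of stimulated human HepG2 cells; signal reports phosphorylation of biotinylated GST-cJun 1-79 at Ser73 with 10 µM ATP; % is scaled to controls: 0 for no effect and ±100 for the full control effect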); settings: JNK3 lysate, c-Jun phosphorylation; series mostly up to 25.6 µM
Summary of the method: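 Room-temperature AlphaScreen kinase assay; pre-activated HepG2 lysate as JNK3 source, biotin-GST-cJun(1-79) substrate, 10 uM ATP, compound 15 min preincubation.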

[5] = molecular target: 3',5'-cyclic-AMP phosphodiesterase 4B (Homo sapiens) (UniProt Q07343); test: qHTS Assay for Inhibitors of PDE-IV (AID 607; active = well fitted activation curve with a large enough effect in the main read-out, with a control signal flat, not every such curve was filed as active; also: % of control where 0% means no effect); settings: HEK293 ACTOne CNG channel cells, membrane potential fluorescence; series mostly up to 22.9 µM
Chain of 3',5'-cyclic-AMP phosphodiesterase 4B (Homo sapiens) (Q07343 whole entry, looked up): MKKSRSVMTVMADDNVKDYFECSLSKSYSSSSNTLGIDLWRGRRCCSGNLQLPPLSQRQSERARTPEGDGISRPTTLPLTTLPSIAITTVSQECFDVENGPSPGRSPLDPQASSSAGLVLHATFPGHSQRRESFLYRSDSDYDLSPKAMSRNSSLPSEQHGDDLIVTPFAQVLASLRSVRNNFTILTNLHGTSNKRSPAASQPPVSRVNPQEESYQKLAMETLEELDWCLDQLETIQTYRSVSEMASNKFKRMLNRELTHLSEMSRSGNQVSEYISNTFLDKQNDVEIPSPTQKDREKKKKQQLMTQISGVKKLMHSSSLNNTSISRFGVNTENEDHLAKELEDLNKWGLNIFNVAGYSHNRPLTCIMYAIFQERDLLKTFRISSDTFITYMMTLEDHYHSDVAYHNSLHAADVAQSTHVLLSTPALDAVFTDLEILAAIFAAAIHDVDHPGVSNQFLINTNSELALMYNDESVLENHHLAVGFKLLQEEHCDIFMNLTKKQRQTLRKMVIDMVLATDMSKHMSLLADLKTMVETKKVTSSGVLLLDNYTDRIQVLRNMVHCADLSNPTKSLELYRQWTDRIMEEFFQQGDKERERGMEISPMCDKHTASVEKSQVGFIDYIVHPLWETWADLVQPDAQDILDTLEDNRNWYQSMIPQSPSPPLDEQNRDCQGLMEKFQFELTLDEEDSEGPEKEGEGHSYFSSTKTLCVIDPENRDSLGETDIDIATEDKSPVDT
Summary of the method: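 HEK293 ACTOne cells with CNG channel (1000/well), endogenous PDE4; membrane potential dye, compounds up to 22.9 uM final. Fluorescence Ex 535/Em 590; RO 20-1724 (100 uM final) as reference.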

[6] = Cell Viability - N2a (AID 540); settings: N2a mouse neuroblastoma cell viability; activity change, negative = cytotoxicity: at 92.2 µM (top of the series); also: nearly all actives have a fitted effect of over 45% in size; also: potency is read from the fitted curve at half-maximal effect;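 as to activity change, negative = cytotoxicity: plate controls were DMSO alone for no effect and tamoxifen control for full effect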
Summary of the method: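 First, 1500 N2a cells per well incubate 5 hr at 37 °C; next, compounds are added and incubated 40 hr at 37 °C; finally CellTiter-Glo is added and luminescence read after 20 min, with AC50 derived by Hill modeling.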

[7] = Cell Viability - NIH 3T3 (AID 541); settings: NIH 3T3 cell viability, qHTS; activity change, negative = cytotoxicity: at 92.2 µM (top of the series);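 also: cells exposed to compound for 40 hours; nearly all actives have a fitted effect of over 25% in size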; also: potency is read from the fitted curve at half-maximal effect;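 as to activity change, negative = cytotoxicity: plate controls were DMSO alone for no effect and tamoxifen positive control for full effect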
Summary of the method: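 AC50 values reflect concentration-dependent loss of intracellular ATP in NIH 3T3 cells after 40 hr treatment in complete culture medium, quantified by luciferase-based luminescence.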

[8] = Cell Viability - HUV-EC-C (AID 542); settings: HUV-EC-C endothelial cell viability, qHTS; series mostly up to 92.2 µM;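 also: cells exposed to compound for 40 hours; nearly all actives have a fitted effect of over 35% in size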; also: potency is read from the fitted curve at half-maximal effect; as to activity change, negative = cytotoxicity: % is scaled to controls: 0 for no effect and ±100 for the full control effect
Summary of the method: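 Decrease in cellular ATP, quantified by luciferase luminescence, reflects toxicity in normal human vascular endothelial HUV-EC-C cells given compound for 40 hr in complete culture medium. Values are AC50s from concentration-response curves.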

[9] = Cell Viability - H-4-II-E (AID 543); settings: H-4-II-E rat hepatoma viability; series mostly up to 92.2 µM;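 also: cells exposed to compound for 40 hours; nearly all actives have a fitted effect of over 35% in size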; also: potency is read from the fitted curve at half-maximal effect
Summary of the method: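 Here, cytotoxicity is measured in the rat hepatoma line H-4-II-E as loss of intracellular ATP after 40 hr compound treatment, detected by luciferase luminescence.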

[10] = Cell Viability - SH-SY5Y (AID 544); settings: SH-SY5Y neuroblastoma cell viability; viability change, negative = cytotoxic: at 92.2 µM (top of the series);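 also: cells exposed to compound for 40 hours; nearly all actives have a fitted effect of over 55% in size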; also: potency is read from the fitted curve at half-maximal effect
Summary of the method: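 Cytotoxicity is scored as a concentration-dependent fall in intracellular ATP in human SH-SY5Y cells treated 40 hr in complete culture medium. Potency is expressed as AC50 from a Hill equation fit.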

[11] = Cell Viability - Mesenchymal (AID 546); settings: mesenchymal cells viability, qHTS; activity change, negative = cytotoxicity: at 91.7 µM (top of the series);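 also: cells exposed to compound for 40 hours before reading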
Summary of the method: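 AC50 values reflect the drop in intracellular ATP in a human kidney mesenchymal line derived from normal glomeruli. Treatment lasts 40 hr at 37 °C in complete medium, and the signal comes from CellTiter-Glo luminescence.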

[12] = Cellular Toxicity (caspase-3) HepG2 (AID 654); settings: HepG2 caspase-3 activation, luminescence; series mostly up to 92.2 µM;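 also: cells exposed to compound for 16 hours before reading; 0% = DMSO alone and 100% = caspase signal from 100 µM tamoxifen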
Summary of the method: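 qHTS, HepG2, 1500 cells/well, complete medium; cpd 16 h 37 °C; Caspase-Glo 3/7, 20 min RT; lum. Norm: DMSO vs 100 uM tamoxifen; AC50 Hill fit.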

[13] = Cellular Toxicity (caspase-3) Jurkat (AID 655); settings: Jurkat caspase-3 activation, luminescence; series mostly up to 92.2 µM;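 also: cells exposed to compound for 16 h at 37 °C before reading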
Summary of the method: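 5000 Jurkat cells/well; compound 16 hr, 37 °C; Caspase-Glo 3/7 added, 20 min RT; luminescence read. Norm: DMSO = 0%, tamoxifen 100 uM = 100%. AC50, Hill model.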

[14] = Cellular Toxicity (caspase-3) HUV-EC-C (AID 656); settings: HUV-EC-C cells, caspase-3 activation (apoptosis), vehicle = 0, 100 µM tamoxifen = 100%; series mostly up to 92.2 µM
Summary of the method: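 qHTS; HUV-EC-C, 1000 cells/well; 5 hr settle, 16 hr cmpd, 37°C; Caspase-Glo 3/7, 20 min RT; luminescence. Norm: DMSO = 0%, tamoxifen 100 uM = 100%. Hill-fit AC50.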

[15] = Cellular Toxicity (caspase-3) BJ (AID 658); settings: BJ fibroblasts, luminescence, normalized: DMSO 0%, staurosporine 100%; series mostly up to 91.7 µM;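 also: 0% = DMSO basal and 100% = 10 µM staurosporine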
Summary of the method: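 Readout: Caspase-Glo 3/7 luminescence increase in BJ cells after 16 hr treatment at 37 °C. Staurosporine and tamoxifen served as positive controls; AC50 values came from Hill modelling of data normalized to DMSO and 10 uM staurosporine.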

[16] = Cellular Toxicity (caspase-3) MRC-5 (AID 659); settings: MRC-5 cells, luminescence; Potency: caspase-3 activation; series mostly up to 91.7 µM;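 also: cells exposed to compound for 16 h at 37 °C; 0% = DMSO basal and 100% = 10 µM staurosporine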
Summary of the method: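 Concentration-dependent caspase 3/7 activation is measured in human normal lung fibroblasts (MRC-5) following 16-hour treatment. AC50 values come from standard Hill-equation modeling of luminescence normalized to DMSO and 10 uM staurosporine.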

[17] = Cellular Toxicity (caspase-3) Mesangial (AID 660); settings: mesangial cells, normalized: DMSO 0%, 100 µM tamoxifen 100%; series mostly up to 91.7 µM;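 also: combined caspase 3 and 7 activity read by Caspase-Glo luminescence; cells exposed to compound for 16 h before the caspase read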
Summary of the method: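 Concentration-response qHTS: compound-induced rise in caspase 3/7 luminescence in human mesangial cells after 16 h, normalized to DMSO and 100 uM tamoxifen controls.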

[18] = Cellular Toxicity (caspase-3) SK-N-SH (AID 661); settings: SK-N-SH caspase-3 activation, qHTS; series mostly up to 91.7 µM;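 also: 0% = DMSO basal and 100% = 10 µM staurosporine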
Summary of the method: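 Caspase 3/7 activation is measured as a luminescence increase from aminoluciferin released by substrate cleavage in SK-N-SH cells after 16 hr compound treatment; values are AC50 from concentration-response curves.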

[19] = Cellular Toxicity (caspase-3) H-4-II-E (AID 663); settings: H-4-II-E rat hepatoma; Potency: caspase-3 activation; series mostly up to 92.2 µM;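 also: cells exposed to compound for 16 hr before readout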
Summary of the method: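 Apoptosis induction is scored as increased luminescence from caspase 3/7 substrate cleavage in rat hepatoma H-4-II-E cells exposed to compound for 16 hr. Activity is scaled between DMSO and 100 uM tamoxifen.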

[20] = Cell Viability - Renal Proximal Tubule (AID 545); settings: renal proximal tubule cells viability, primary cells of rat origin; activity change, negative = cytotoxicity: at 91.7 µM (top of the series);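 also: cells exposed to compound for 40 hours; nearly all actives have a fitted effect of over 40% in size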
Summary of the method: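 Luminescent ATP signal (CellTiter-Glo) served as the viability read-out after 40 hr compound exposure of freshly isolated rat proximal tubule cells at 37 °C. Concentration-dependent ATP loss was fitted with the Hill equation to give AC50.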

CCCCCCCCCCCCCCCC[N+](C)(C)CCN(Cc1ccc(OC)cc1)c1ncccn1
inactive: activity, negative = inhibition ([1]; at 17.2 µM (top of the series)) 11.5% | Potency [2] > 20.6 µM | Potency [3] > 20.6 µM | outcome [4]

CCOC(=O)n1ccn(C)c1=S
inactive: activity, negative = inhibition ([1]; at 17.2 µM (top of the series)) 4.14% | Potency [2] > 20.6 µM | Potency [3] > 20.6 µM | outcome [5]

O=C(CCCN1CCC(O)(c2ccc(Br)cc2)CC1)c1ccc(F)cc1
inactive: activity, negative = inhibition ([1]; at 17.2 µM (top of the series)) 1.5% | Potency [2] > 20.6 µM | Potency [3] > 20.6 µM | outcome [4] | outcome [5]

Oc1ccc(O)cc1
inactive: activity, negative = inhibition ([1]; at 38 µM (top of the series)) 3.99% | Potency [2] > 46 µM | Potency [3] > 46 µM | outcome [5] | Potency [12] | Potency [13] | outcome [14] | outcome [15] | Potency [16] | outcome [17] | Potency [18]
active: Potency [6] 20 µM | Potency [7] 20 µM | Potency [8] 39.8 µM | Potency [9] 79.4 µM | Potency [10] 3.16 µM | activity change, negative = cytotoxicity [11] -96.1%

CC(=O)N(O)CCCCCNC(=O)CCC(=O)N(O)CCCCCNC(=O)CCC(=O)N(O)CCCCCN
inactive: activity, negative = inhibition ([1]; at 17.2 µM (top of the series)) 10.3% | Potency [2] > 20.6 µM | Potency [3] > 20.6 µM | outcome [4] | outcome [5]

O=C(O)c1cc2cc(Cc3cccnc3)ccc2o1
inactive: activity, negative = inhibition ([1]; at 38 µM (top of the series)) 6.34% | Potency [2] > 46 µM | Potency [3] > 46 µM | outcome [4] | outcome [5]

O=C1CCC(c2ccc(-n3ccnc3)cc2)=NN1
inactive: activity, negative = inhibition ([1]; at 38 µM (top of the series)) 9.57% | Potency [2] > 46 µM | Potency [3] > 46 µM | outcome [5]

CC(=O)c1ccc2c(c1)N(CCCN1CCC(CCO)CC1)c1ccccc1S2
inactive: activity, negative = inhibition ([1]; at 17.2 µM (top of the series)) 9.61% | Potency [2] > 20.6 µM | Potency [3] > 20.6 µM | outcome [4] | outcome [5]

CN1CCN(C(c2ccccc2)c2ccccc2)CC1
inactive: activity, negative = inhibition ([1]; at 17.2 µM (top of the series)) 3.06% | Potency [2] > 20.6 µM | Potency [3] > 20.6 µM | outcome [5]

CN1CCN(CCCN2c3ccccc3Sc3ccc(S(=O)(=O)N(C)C)cc32)CC1
inactive: activity, negative = inhibition ([1]; at 17.2 µM (top of the series)) 5.77% | Potency [2] > 20.6 µM | Potency [3] > 20.6 µM | outcome [5]

CN(C(=O)CN(CCO)CC(=O)N(C)C(C)(C)Cc1ccccc1)C(C)(C)Cc1ccccc1
inactive: activity, negative = inhibition ([1]; at 17.2 µM (top of the series)) 5.14% | Potency [2] > 20.6 µM | Potency [3] > 20.6 µM | outcome [4] | outcome [5]

Cc1ccnc(NS(=O)(=O)c2ccc(N)cc2)n1
inactive: activity, negative = inhibition ([1]; at 17.2 µM (top of the series)) -12.6% | Potency [2] > 20.6 µM | Potency [3] > 20.6 µM | outcome [5]

Nc1cc(Cl)c(NC2=NCCN2)c(Cl)c1
inactive: activity, negative = inhibition ([1]; at 38 µM (top of the series)) -3.42% | Potency [2] > 46 µM | Potency [3] > 46 µM | outcome [5]

Oc1c(I)cc(I)c2cccnc12
inactive: Potency [2] > 20.6 µM

CC(=O)O[C@]1(C(C)=O)CC[C@H]2[C@@H]3C[C@H](C)C4=CC(=O)CC[C@]4(C)[C@H]3CC[C@@]21C
active: activity change, negative = cytotoxicity [7] -134% | Potency [9] 50.1 µM
inactive: activity, negative = inhibition ([1]; at 17.2 µM (top of the series)) 11.1% | outcome [4] | Potency [8] | activity change, negative = cytotoxicity [11] -6.64% | Potency [12] | outcome [14] | outcome [15] | Potency [16] | outcome [17] | Potency [18] | Potency [19]

CCCCCCc1ccc(O)cc1O
inactive: Potency [8] | Potency [9] | Potency [10] | activity change, negative = cytotoxicity [20] -9.26% | activity change, negative = cytotoxicity [11] -9.3% | Potency [12] | Potency [13] | outcome [14] | outcome [15] | Potency [16] | outcome [17] | Potency [18] | Potency [19]

CN(C)/N=N/c1nc[nH]c1C(N)=O
inactive: outcome [4] | Potency [6] | Potency [8] | activity change, negative = cytotoxicity [20] -19.1% | activity change, negative = cytotoxicity [11] -2.47% | Potency [12] | Potency [13] | outcome [14] | outcome [15] | Potency [16] | outcome [17] | Potency [18] | Potency [19]
active: Potency [9] 25.1 µM
